# Many of the other results were omitted from the sample, so the strongest signals are more common in it than they were.
# B1: CRT-1 (Homo sapiens), P27797 (protein)
# chain: MLLSVPLLLGLLGLAVAEPAVYFKEQFLDGDGWTSRWIESKHKSDFGKFVLSSGKFYGDEEKDKGLQTSQDARFYALSASFEPFSNKGQTLVVQFTVKHEQNIDCGGGYVKLFPNSLDQTDMHGDSEYNIMFGPDICGPGTKKVHVIFNYKGKNVLINKDIRCKDDEFTHLYTLIVRPDNTYEVKIDNSQVESGSLEDDWDFLPPKKIKDPDASKPEDWDERAKIDDPTDSKPEDWDKPEHIPDPDAKKPEDWDEEMDGEWEPPVIQNPEYKGEWKPRQIDNPDYKGTWIHPEIDNPEYSPDPSIYAYDNFGVLGLDLWQVKSGTIFDNFLITNDEAYAEEFGNETWGVTKAAEKQMKDKQDEEQRLKEEEEDKKRKEEEEAEDKEDDEDKDEDEEDEEDKEEDEEEDVPGQAKDEL
# How the values were obtained:
# Assay in all cases: glycan array binding signal (z-score within array); higher = stronger binding
# Settings in all cases: glycan notation: IUPAC condensed, linker removed
# [1] = target: Fuc(a1-2)Gal(b1-4)Fuc(a1-3)]GlcNAc(b1-2)Man(a1-3)[Fuc(a1-2)Gal(b1-4)[Fuc(a1-3)]GlcNAc(b1-2)Man(a1-6)]Man(b1-4)GlcNAc(b1-4)GlcNAc
# Procedure, shortened: (§1)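 Columns mapping to the same glycan were averaged after glycan names were converted to IUPAC-condensed notation. The data come from 3228 arrays in the Consortium for Functional Glycomics database, limited to those with an available protein sequence. Binding is reported as a within-array Z-score averaged across arrays of one protein sequence and across linkers.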
# [2] = target: Fuc(a1-2)Gal(b1-4)GlcNAc(b1-3)[Fuc(a1-3)[Gal(b1-4)]GlcNAc(b1-6)]Gal(b1-4)Glc
# Procedure, shortened: as §1
# [3] = target: Fuc(a1-2)Gal(b1-4)[Fuc(a1-3)]GlcNAc(b1-2)Man(a1-3)[Fuc(a1-2)Gal(b1-4)[Fuc(a1-3)]GlcNAc(b1-2)Man(a1-6)]Man(b1-4)GlcNAc(b1-4)GlcNAc
# Procedure, shortened: as §1
# [4] = target: Fuc(a1-2)Gal6S(b1-3)GlcNAc6S
# Procedure, shortened: as §1
# [5] = target: Fuc(a1-2)[Gal(a1-3)]Gal(b1-3)GlcNAc(b1-3)GalNAc
# Procedure, shortened: as §1
# [6] = target: Fuc(a1-2)[Gal(a1-3)]Gal(b1-4)[Fuc(a1-3)]Glc
# Procedure, shortened: as §1
# [7] = target: Fuc(a1-2)[GalNAc(a1-3)]Gal(b1-4)GlcNAc
# Procedure, shortened: as §1
# [8] = target: Fuc(a1-2)[GalNAc(a1-3)]Gal(b1-4)GlcNAc(b1-2)Man(a1-3)[Fuc(a1-2)[GalNAc(a1-3)]Gal(b1-4)GlcNAc(b1-2)Man(a1-6)]Man(b1-4)GlcNAc(b1-4)GlcNAc
# Procedure, shortened: as §1
# Fuc(a1-3)GlcNAc = target: Fuc(a1-3)GlcNAc
# Procedure, shortened: as §1
# [9] = target: Fuc(a1-3)[Gal3S(b1-4)]GlcNAc
# Procedure, shortened: as §1
# [10] = target: Fuc(a1-3)[Gal3S(b1-4)]GlcNAc6S
# Procedure, shortened: as §1
# Gal(a1-3)Gal(b1-3)GlcNAc = target: Gal(a1-3)Gal(b1-3)GlcNAc
# Procedure, shortened: as §1
# [11] = target: Gal(a1-3)Gal(b1-3)[Fuc(a1-4)]GlcNAc(b1-2)Man(a1-3)[Gal(a1-3)Gal(b1-3)[Fuc(a1-4)]GlcNAc(b1-2)Man(a1-6)]Man(b1-4)GlcNAc(b1-4)GlcNAc
# Procedure, shortened: as §1
# [12] = target: Gal(a1-3)Gal(b1-4)GlcNAc(b1-2)Man
# Procedure, shortened: as §1
# [13] = target: Gal(a1-3)[Gal(a1-4)]Gal(b1-4)GlcNAc
# Procedure, shortened: as §1
# [14] = target: Gal(a1-4)Gal(b1-4)GlcNAc(b1-2)Man(a1-3)[Gal(a1-4)Gal(b1-4)GlcNAc(b1-2)Man(a1-6)]Man(b1-4)GlcNAc(b1-4)GlcNAc
# Procedure, shortened: as §1
# Gal(b1-3)GlcNAc = target: Gal(b1-3)GlcNAc
# Procedure, shortened: as §1
# [15] = target: Gal(b1-3)GlcNAc(b1-2)Man(a1-3)[Gal(b1-3)GlcNAc(b1-2)Man(a1-6)]Man(b1-4)GlcNAc(b1-4)[Fuc(a1-6)]GlcNAc
# Procedure, shortened: as §1
# Gal(b1-3)GlcNAc6S = target: Gal(b1-3)GlcNAc6S
# Procedure, shortened: as §1
# [16] = target: Gal(b1-3)[Fuc(a1-4)]GlcNAc(b1-2)Man(a1-3)[Gal(b1-3)[Fuc(a1-4)]GlcNAc(b1-2)Man(a1-6)]Man(b1-4)GlcNAc(b1-4)GlcNAc
# Procedure, shortened: as §1
# Gal(b1-4)Gal = target: Gal(b1-4)Gal
# Procedure, shortened: as §1
# [17] = target: Gal(b1-4)GlcNAc(b1-3)Gal(b1-3)GlcNAc
# Procedure, shortened: as §1
# [18] = target: Gal(b1-4)GlcNAc(b1-3)Gal(b1-4)GlcNAc(b1-3)Gal(b1-4)GlcNAc(b1-3)Gal(b1-4)GlcNAc(b1-2)Man(a1-3)[Gal(b1-4)GlcNAc(b1-3)Gal(b1-4)GlcNAc(b1-3)Gal(b1-4)GlcNAc(b1-3)Gal(b1-4)GlcNAc(b1-2)Man(a1-6)]Man(b1-4)GlcNAc(b1-4)[Fuc(a1-6)]GlcNAc
# Procedure, shortened: as §1
# [19] = target: Gal(b1-4)GlcNAc(b1-3)Gal(b1-4)GlcNAc(b1-3)Gal(b1-4)GlcNAc(b1-3)Gal(b1-4)GlcNAc(b1-3)Gal(b1-4)GlcNAc(b1-2)Man(a1-3)[Gal(b1-4)GlcNAc(b1-3)Gal(b1-4)GlcNAc(b1-3)Gal(b1-4)GlcNAc(b1-3)Gal(b1-4)GlcNAc(b1-3)Gal(b1-4)GlcNAc(b1-2)Man(a1-6)]Man(b1-4)GlcNAc(b1-4)GlcNAc
# Procedure, shortened: as §1
# [20] = target: Gal(b1-4)GlcNAc(b1-3)[Gal(b1-4)GlcNAc(b1-6)]Gal(b1-4)GlcNAc
# Procedure, shortened: as §1
# [21] = target: Gal(b1-4)GlcNAc(b1-3)[Gal(b1-4)GlcNAc(b1-6)]GalNAc
# Procedure, shortened: as §1
binder,measurement,setting,value
B1,glycan array binding signal (z-score),[1],1.49
same,glycan array binding signal (z-score),[2],0.038
same,glycan array binding signal (z-score),[3],2.15
same,glycan array binding signal (z-score),[4],0.305
same,glycan array binding signal (z-score),[5],-0.073
same,glycan array binding signal (z-score),[6],-0.424
same,glycan array binding signal (z-score),[7],-0.467
same,glycan array binding signal (z-score),[8],0.117
same,glycan array binding signal (z-score),Fuc(a1-3)GlcNAc,2.63
same,glycan array binding signal (z-score),[9],0.572
same,glycan array binding signal (z-score),[10],0.146
same,glycan array binding signal (z-score),Gal(a1-3)Gal(b1-3)GlcNAc,-0.43
same,glycan array binding signal (z-score),[11],0.078
same,glycan array binding signal (z-score),[12],-0.279
same,glycan array binding signal (z-score),[13],0.255
same,glycan array binding signal (z-score),[14],-0.021
same,glycan array binding signal (z-score),Gal(b1-3)GlcNAc,-0.063
same,glycan array binding signal (z-score),[15],0.223
same,glycan array binding signal (z-score),Gal(b1-3)GlcNAc6S,0.611
same,glycan array binding signal (z-score),[16],2.33
same,glycan array binding signal (z-score),Gal(b1-4)Gal,-0.253
same,glycan array binding signal (z-score),[17],-0.342
same,glycan array binding signal (z-score),[18],1.79
same,glycan array binding signal (z-score),[19],1.75
same,glycan array binding signal (z-score),[20],0.487
same,glycan array binding signal (z-score),[21],-0.095

# From the supplement of paper PMC8728848
